# Test results published in PubChem BioAssay (NCI).
# This is part of a sample that, as a whole, favours compounds with a hit. Of some 79,000 tested, about 15% had one in any assay. A number with no mark means an inactive call. Activity calls are given as the source filed them. No stated cut-off is given here; in the data, active means growth inhibition above about 70%; inactive means the rest.
# Assays:
# [1] = NCI Yeast Anticancer Drug Screen. Data for the mlh1 strain (AID 171);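 further: 0% = growth of vehicle-treated control cultures of the same strain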; settings: S. cerevisiae mlh1 strain growth inhibition, hits give high values
# Outline: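 Read-out: growth inhibition versus vehicle controls. Strain: engineered yeast with a defined DNA repair or cell cycle defect, compound-treated.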
# [2] = NCI Yeast Anticancer Drug Screen. Data for the sgs1 strain (AID 173);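 further: 0% = growth of vehicle-only control cultures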; settings: S. cerevisiae sgs1 mutant, hits give high values
# Outline: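 Read-out: yeast growth inhibition relative to vehicle controls, following compound exposure of a strain with a defined DNA repair/cell cycle alteration.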
# [3] = NCI Yeast Anticancer Drug Screen. Data for the mlh1 rad18 strain (AID 175); settings: S. cerevisiae mlh1 rad18 strain growth inhibition, hits give high values
# Outline: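 Yeast w/ defined DNA-repair lesions; compound exposure; growth vs vehicle controls → % inhibition.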
# [4] = NCI Yeast Anticancer Drug Screen. Data for the rad18 strain (AID 177); settings: S. cerevisiae rad18 mutant growth inhibition, hits give high values
# Outline: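 Readout: growth inhibition vs vehicle controls. Cells: genetically altered yeast strain, DNA repair defect.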
# [5] = NCI Yeast Anticancer Drug Screen. Data for the rad52 strain (AID 147);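 further: 0% = growth of vehicle-treated control cultures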; settings: S. cerevisiae rad52 mutant growth inhibition, hits give high values
# Outline: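 Read-out: growth inhibition versus vehicle-treated controls. Cells were a DNA repair-deficient yeast strain treated with compounds.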
# [6] = NCI Yeast Anticancer Drug Screen. Data for the wt1 strain (AID 149);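 further: 0% = growth of vehicle-treated wt1 cultures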; settings: S. cerevisiae wt1 strain (SPY 50644) growth inhibition, hits give high values
# Outline: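 wt1 yeast, compound-treated; % growth inhibition vs vehicle control.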
# [7] = NCI Yeast Anticancer Drug Screen. Data for the rad50EPP+ strain (AID 151);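 further: 0% = growth of vehicle-treated control cultures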; settings: S. cerevisiae rad50 mutant strain, hits give high values
# Outline: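 Growth inhibition read against vehicle controls in rad50EPP+ yeast, a strain altered in DNA damage repair, after compound exposure.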
# [8] = NCI Yeast Anticancer Drug Screen. Data for the mgt1 strain (AID 153); settings: S. cerevisiae mgt1 mutant growth inhibition, hits give high values
# Outline: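 mgt1 yeast grown with test compound; read-out is growth inhibition versus vehicle-treated cultures.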
# [9] = NCI Yeast Anticancer Drug Screen. Data for the rad50 strain (AID 155);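 further: 0% = growth of vehicle-only cultures of the same strain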; settings: S. cerevisiae rad50 strain growth inhibition, hits give high values
# Outline: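 Genetically altered yeast (DNA repair pathway); compound treatment; growth inhibition vs vehicle ctrl.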
# [10] = NCI Yeast Anticancer Drug Screen. Data for the mec2-1 strain (AID 157); settings: S. cerevisiae mec2-1 strain, hits give high values
# Outline: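 Yeast mec2-1 mutant treated with compound. Readout: growth inhibition vs vehicle controls.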
# [11] = NCI Yeast Anticancer Drug Screen. Data for the sgs1 mgt1 strain (AID 161);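 further: 0% = growth of cultures given vehicle only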; settings: S. cerevisiae sgs1 mgt1 strain, hits give high values
# Outline: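 Inhibition of yeast growth, normalised to vehicle-treated controls, is reported for a strain bearing genetic alterations in DNA damage repair.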
# [12] = NCI Yeast Anticancer Drug Screen. Data for the CLN2oe strain (AID 163);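 further: 0% = growth of vehicle-only control cultures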; settings: S. cerevisiae CLN2oe strain, hits give high values
# Outline: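 Read-out: yeast growth inhibition, expressed relative to vehicle-only controls. The strain bears an engineered cell-cycle alteration.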
# [13] = NCI Yeast Anticancer Drug Screen. Data for the cln2 rad14 strain (AID 165);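 further: 0% = growth equal to vehicle treated cultures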; settings: S. cerevisiae cln2 rad14 strain, hits give high values
# Outline: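 cln2 rad14 yeast strain; compound exposure; growth inhibition read vs vehicle controls.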
# [14] = NCI Yeast Anticancer Drug Screen. Data for the bub3 strain (AID 167); settings: S. cerevisiae bub3 mutant strain, hits give high values
# Outline: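 Yeast carrying a defined mutation is treated with each compound, and growth is compared with that of vehicle-exposed cells to give inhibition.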
# [15] = NCI Yeast Anticancer Drug Screen. Data for the wt2 strain (AID 169);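 further: 0% = growth of vehicle-treated yeast cultures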; settings: S. cerevisiae wt2 strain growth inhibition, hits give high values
# Outline: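 Read-out: growth inhibition versus vehicle-treated control cultures after compound exposure of the yeast strain.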
# [16] = NCI Yeast Anticancer Drug Screen. Data for the rad14 strain (AID 159);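 further: 0% = growth of vehicle-treated control cultures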; settings: S. cerevisiae rad14 strain growth inhibition, hits give high values
# Outline: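 Test compounds were applied to a repair-deficient yeast strain. Its growth was then compared with that of cultures given vehicle alone, and inhibition was expressed relative to those controls.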
# [17] = at 5.0 µM (retest, dose inferred, filed as 0.5)
# [18] = at 50.0 µM (retest, dose inferred, filed as 5.0)
structure (smiles),measurement,setting,value
O=[N+]([O-])/C=C/c1ccc2ccccc2c1,growth inhibition,[1]; at 1.2 µM,1%
same,growth inhibition,[1]; at 3.7 µM,38%
same,growth inhibition,[1]; at 11.0 µM,100% (active)
same,growth inhibition,[1]; at 33.0 µM,100% (active)
same,growth inhibition,[1]; at 100.0 µM,100% (active)
same,growth inhibition,[2]; at 1.2 µM,23%
same,growth inhibition,[2]; at 3.7 µM,98% (active)
same,growth inhibition,[2]; at 11.0 µM,100% (active)
same,growth inhibition,[2]; at 33.0 µM,100% (active)
same,growth inhibition,[2]; at 100.0 µM,100% (active)
same,growth inhibition,[3]; [17],-256%
same,growth inhibition,[3]; [18],93% (active)
same,growth inhibition,[3]; at 50.0 µM,98.8% (active)
same,growth inhibition,[4]; at 1.2 µM,6%
same,growth inhibition,[4]; at 3.7 µM,48%
same,growth inhibition,[4]; at 11.0 µM,99% (active)
same,growth inhibition,[4]; at 33.0 µM,100% (active)
same,growth inhibition,[4]; at 100.0 µM,99% (active)
Cc1ccc(NC(=O)/C(Cl)=C(\Cl)C(=O)O)cc1C,growth inhibition,[5]; at 1.2 µM,2%
same,growth inhibition,[5]; at 3.7 µM,7%
same,growth inhibition,[5]; at 11.0 µM,42%
same,growth inhibition,[5]; at 33.0 µM,99% (active)
same,growth inhibition,[5]; at 100.0 µM,99% (active)
same,growth inhibition,[6]; at 1.2 µM,-2%
same,growth inhibition,[6]; at 3.7 µM,-3%
same,growth inhibition,[6]; at 11.0 µM,2%
same,growth inhibition,[6]; at 33.0 µM,88% (active)
same,growth inhibition,[6]; at 100.0 µM,98% (active)
same,growth inhibition,[7]; at 1.2 µM,6%
same,growth inhibition,[7]; at 3.7 µM,16%
same,growth inhibition,[7]; at 11.0 µM,77% (active)
same,growth inhibition,[7]; at 33.0 µM,99% (active)
same,growth inhibition,[7]; at 100.0 µM,99% (active)
same,growth inhibition,[8]; at 1.2 µM,4%
same,growth inhibition,[8]; at 3.7 µM,7%
same,growth inhibition,[8]; at 11.0 µM,22%
same,growth inhibition,[8]; at 33.0 µM,99% (active)
same,growth inhibition,[8]; at 100.0 µM,99% (active)
same,growth inhibition,[9]; at 1.2 µM,2%
same,growth inhibition,[9]; at 3.7 µM,7%
same,growth inhibition,[9]; [17],13%
same,growth inhibition,[9]; at 11.0 µM,38%
same,growth inhibition,[9]; at 33.0 µM,99% (active)
same,growth inhibition,[9]; [18],99% (active)
same,growth inhibition,[9]; at 50.0 µM,99.2% (active)
same,growth inhibition,[9]; at 100.0 µM,98% (active)
same,growth inhibition,[10]; at 1.2 µM,6%
same,growth inhibition,[10]; at 3.7 µM,10%
same,growth inhibition,[10]; [17],15%
same,growth inhibition,[10]; at 11.0 µM,24%
same,growth inhibition,[10]; at 33.0 µM,99% (active)
same,growth inhibition,[10]; [18],100% (active)
same,growth inhibition,[10]; at 50.0 µM,99.5% (active)
same,growth inhibition,[10]; at 100.0 µM,99% (active)
same,growth inhibition,[11]; [17],21%
same,growth inhibition,[11]; [18],100% (active)
same,growth inhibition,[11]; at 50.0 µM,99.5% (active)
same,growth inhibition,[12]; at 1.2 µM,3%
same,growth inhibition,[12]; at 3.7 µM,4%
same,growth inhibition,[12]; at 11.0 µM,13%
same,growth inhibition,[12]; at 33.0 µM,96% (active)
same,growth inhibition,[12]; at 100.0 µM,99% (active)
same,growth inhibition,[13]; [17],8%
same,growth inhibition,[13]; [18],99% (active)
same,growth inhibition,[13]; at 50.0 µM,72% (active)
same,growth inhibition,[14]; at 1.2 µM,7%
same,growth inhibition,[14]; at 3.7 µM,5%
same,growth inhibition,[14]; [17],21%
same,growth inhibition,[14]; at 11.0 µM,20%
same,growth inhibition,[14]; at 33.0 µM,99% (active)
same,growth inhibition,[14]; [18],99% (active)
same,growth inhibition,[14]; at 50.0 µM,99.5% (active)
same,growth inhibition,[14]; at 100.0 µM,99% (active)
same,growth inhibition,[15]; at 1.2 µM,0%
same,growth inhibition,[15]; at 3.7 µM,2%
same,growth inhibition,[15]; at 11.0 µM,11%
same,growth inhibition,[15]; at 33.0 µM,97% (active)
same,growth inhibition,[15]; at 100.0 µM,99% (active)
same,growth inhibition,[1]; at 1.2 µM,1%
same,growth inhibition,[1]; at 3.7 µM,4%
same,growth inhibition,[1]; at 11.0 µM,12%
same,growth inhibition,[1]; at 33.0 µM,96% (active)
same,growth inhibition,[1]; at 100.0 µM,99% (active)
same,growth inhibition,[2]; at 1.2 µM,1%
same,growth inhibition,[2]; at 3.7 µM,6%
same,growth inhibition,[2]; at 11.0 µM,29%
same,growth inhibition,[2]; at 33.0 µM,99% (active)
same,growth inhibition,[2]; at 100.0 µM,99% (active)
same,growth inhibition,[3]; [17],16%
same,growth inhibition,[3]; [18],99% (active)
same,growth inhibition,[3]; at 50.0 µM,99.3% (active)
CC(CC(C)(C)[N+](C)(C)C)[N+](C)(C)C (centres undefined),growth inhibition,[5]; at 1.2 µM,13%
same,growth inhibition,[5]; at 3.7 µM,1%
same,growth inhibition,[5]; at 11.0 µM,13%
same,growth inhibition,[5]; at 33.0 µM,15%
same,growth inhibition,[5]; at 100.0 µM,14%
same,growth inhibition,[6]; at 1.2 µM,3%
same,growth inhibition,[6]; at 3.7 µM,-2%
same,growth inhibition,[6]; at 11.0 µM,-3%
same,growth inhibition,[6]; at 33.0 µM,-3%
same,growth inhibition,[6]; at 100.0 µM,0%
same,growth inhibition,[7]; at 1.2 µM,-1%
same,growth inhibition,[7]; at 3.7 µM,1%
same,growth inhibition,[7]; at 11.0 µM,1%
same,growth inhibition,[7]; at 33.0 µM,4%
same,growth inhibition,[7]; at 100.0 µM,-1%
same,growth inhibition,[8]; at 1.2 µM,-1%
same,growth inhibition,[8]; at 3.7 µM,1%
same,growth inhibition,[8]; at 11.0 µM,2%
same,growth inhibition,[8]; at 33.0 µM,1%
same,growth inhibition,[8]; at 100.0 µM,0%
same,growth inhibition,[9]; at 1.2 µM,1%
same,growth inhibition,[9]; at 3.7 µM,1%
same,growth inhibition,[9]; [17],25%
same,growth inhibition,[9]; at 11.0 µM,2%
same,growth inhibition,[9]; at 33.0 µM,2%
same,growth inhibition,[9]; [18],95% (active)
same,growth inhibition,[9]; at 50.0 µM,92.8% (active)
same,growth inhibition,[9]; at 100.0 µM,0%
same,growth inhibition,[10]; at 1.2 µM,5%
same,growth inhibition,[10]; at 3.7 µM,-11%
same,growth inhibition,[10]; [17],19%
same,growth inhibition,[10]; at 11.0 µM,-4%
same,growth inhibition,[10]; at 33.0 µM,2%
same,growth inhibition,[10]; [18],97% (active)
same,growth inhibition,[10]; at 50.0 µM,96% (active)
same,growth inhibition,[10]; at 100.0 µM,-4%
same,growth inhibition,[16]; at 1.2 µM,2%
same,growth inhibition,[16]; at 3.7 µM,3%
same,growth inhibition,[16]; at 11.0 µM,3%
same,growth inhibition,[16]; at 33.0 µM,3%
same,growth inhibition,[16]; at 100.0 µM,1%
same,growth inhibition,[11]; [17],1%
same,growth inhibition,[11]; [18],91% (active)
same,growth inhibition,[11]; at 50.0 µM,95.8% (active)
same,growth inhibition,[13]; [17],35%
same,growth inhibition,[13]; [18],95% (active)
same,growth inhibition,[13]; at 50.0 µM,90.8% (active)
same,growth inhibition,[14]; at 1.2 µM,-2%
same,growth inhibition,[14]; at 3.7 µM,-8%
same,growth inhibition,[14]; [17],67%
same,growth inhibition,[14]; at 11.0 µM,0%
same,growth inhibition,[14]; at 33.0 µM,-1%
same,growth inhibition,[14]; [18],99% (active)
same,growth inhibition,[14]; at 50.0 µM,95.7% (active)
same,growth inhibition,[14]; at 100.0 µM,-1%
same,growth inhibition,[15]; at 1.2 µM,-1%
same,growth inhibition,[15]; at 3.7 µM,-1%
same,growth inhibition,[15]; at 11.0 µM,0%
same,growth inhibition,[15]; at 33.0 µM,-1%
same,growth inhibition,[15]; at 100.0 µM,-1%
same,growth inhibition,[1]; at 1.2 µM,-1%
same,growth inhibition,[1]; at 3.7 µM,-1%
same,growth inhibition,[1]; at 11.0 µM,-2%
same,growth inhibition,[1]; at 33.0 µM,-3%
same,growth inhibition,[1]; at 100.0 µM,0%
same,growth inhibition,[2]; at 1.2 µM,2%
same,growth inhibition,[2]; at 3.7 µM,3%
same,growth inhibition,[2]; at 11.0 µM,1%
same,growth inhibition,[2]; at 33.0 µM,4%
same,growth inhibition,[2]; at 100.0 µM,-1%
same,growth inhibition,[3]; [17],12%
same,growth inhibition,[3]; [18],97% (active)
same,growth inhibition,[3]; at 50.0 µM,94.3% (active)
